Cardiac RTF inh = cardiac RTF calcium desensitization. P19429+P45379. IANBD-labeled cardiac RTF, Ca2+ fluorescence. inhibition, % at 7.15 µM. 340,000 compounds, 0.12% hits. AID 493244;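 active = inhibition above the mean inhibition of all tested compounds plus 3 SD, cut at about 17% in these data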;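 note: assay run at fixed EC70 calcium of 1.6 mM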
LANA-H2A inh = blocks KSHV LANA binding to histone H2A/H2B | AID 2629 | cell-free LANA-H2A/H2B peptide, fluorescence polarization | Q9QR71 | 320,000 compounds, 0.6% hits | inhibition, % (test concentration not listed); in the data active = inhibition mostly above about 10%, no sharp cut-off; inactive = mostly below about 6.7%
Target sequence (Q9QR71 whole entry, looked up): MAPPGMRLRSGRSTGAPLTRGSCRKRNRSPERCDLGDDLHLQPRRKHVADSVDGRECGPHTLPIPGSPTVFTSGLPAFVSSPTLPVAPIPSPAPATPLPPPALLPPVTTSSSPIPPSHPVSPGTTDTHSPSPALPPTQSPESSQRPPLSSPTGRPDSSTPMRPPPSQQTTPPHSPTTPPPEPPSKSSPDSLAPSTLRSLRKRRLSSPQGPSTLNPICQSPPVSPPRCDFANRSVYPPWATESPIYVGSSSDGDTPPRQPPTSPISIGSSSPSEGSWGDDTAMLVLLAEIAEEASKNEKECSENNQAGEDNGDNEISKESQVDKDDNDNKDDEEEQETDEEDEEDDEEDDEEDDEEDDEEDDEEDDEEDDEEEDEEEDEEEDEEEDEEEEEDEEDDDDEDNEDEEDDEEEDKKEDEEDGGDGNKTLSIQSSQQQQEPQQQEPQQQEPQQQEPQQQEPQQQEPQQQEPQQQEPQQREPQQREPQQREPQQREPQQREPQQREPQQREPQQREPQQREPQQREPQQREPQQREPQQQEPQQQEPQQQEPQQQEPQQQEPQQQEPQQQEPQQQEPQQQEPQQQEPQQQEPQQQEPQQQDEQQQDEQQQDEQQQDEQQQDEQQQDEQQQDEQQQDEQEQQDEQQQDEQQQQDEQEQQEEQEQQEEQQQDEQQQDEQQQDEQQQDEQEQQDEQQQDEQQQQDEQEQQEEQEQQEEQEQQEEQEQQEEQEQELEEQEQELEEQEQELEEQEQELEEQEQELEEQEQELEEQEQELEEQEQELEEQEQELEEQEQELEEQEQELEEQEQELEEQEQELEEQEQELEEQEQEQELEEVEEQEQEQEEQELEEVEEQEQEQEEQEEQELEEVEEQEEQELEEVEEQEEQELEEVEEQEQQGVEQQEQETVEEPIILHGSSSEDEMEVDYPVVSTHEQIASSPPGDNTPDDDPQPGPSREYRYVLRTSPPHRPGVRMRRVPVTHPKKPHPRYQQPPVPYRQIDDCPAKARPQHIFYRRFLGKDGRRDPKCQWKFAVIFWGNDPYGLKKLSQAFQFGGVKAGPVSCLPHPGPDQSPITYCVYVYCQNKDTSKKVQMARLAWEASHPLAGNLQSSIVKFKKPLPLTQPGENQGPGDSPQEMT
cardiac RTF act = cardiac RTF calcium sensitization. activation, % at 7.2 µM. IANBD-labeled TnC RTF fluorescence at EC20 calcium; 0% EC20 calcium, 100% full calcium. P19429+P45379. 340,000 compounds, 0.24% hits;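 active = activation above the mean over all tested compounds plus 3 SD, cut at about 30% in these data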;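 note: rise in fluorescence read as greater calcium sensitivity of cardiac thin filaments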
C-LANA FP = KSHV C-LANA DNA binding inhibition; MBP-C-LANA/FAM-LBS DNA binding, fluorescence polarization; inhibition, % at 9 µM; 340,000 compounds, 0.078% hits; AID 504423;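 active = highest replicate inhibition at or above 60% at 9 µM, even if other replicates fall short; inactive = all replicates below 60% inhibition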;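 note: 0% = neutral control wells and 100% = 4 µM acridine orange control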
Keap1 Nrf2 FP = Keap1-Nrf2 (human) interaction inhibition; Q14145; Keap1 Kelch-Nrf2 peptide fluorescence polarization, 1536-well; inhibition, % at 9.4 µM; 340,000 compounds, 0.15% hits; AID 504523; in the data active = inhibition above about 12%; inconclusive = no clear call, values can overlap the other calls; inactive = below about 7.3%;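 note: human Keap1 Kelch domain with fluorescein labeled Nrf2 9mer peptide probe; 0% = neutral control wells and 100% = peptide positive control; higher means more block of Keap1 binding to Nrf2 peptide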
* marks the source's active call; other numbers are inactive results; ! = not active in a repeat. This is a sample that favours compounds with a hit; in the whole collection about 0.98% have one here.

What do the screens show for `Cc1cccc(N(Cc2ccccc2)C(=O)c2ccc(S(C)(=O)=O)cc2)c1`?
Cardiac RTF inh: -6.4; LANA-H2A inh: 23.0*; cardiac RTF act: -3.3; C-LANA FP: 1.8; Keap1 Nrf2 FP: 2.9

Results for CSCCC(NC(=O)COc1ccccc1)C(=O)NCc1cccs1 (configuration not stated) ?
Cardiac RTF inh: 0.0; LANA-H2A inh: -0.4; cardiac RTF act: -1.3; C-LANA FP: -0.1; Keap1 Nrf2 FP: -2.3

How did O=C(Cc1ccccc1)Nn1c(O)c(/C=C2\C=Nc3ccccc32)sc1=S do in these assays?
Cardiac RTF inh: -75.7; LANA-H2A inh: -7.4; cardiac RTF act: 58.2*; C-LANA FP: 0.6; Keap1 Nrf2 FP: 4.0

Results for COCCN(C(=O)c1cccc(OC)c1)c1nnc(-c2ccncc2)s1 ?
Cardiac RTF inh: -6.2; LANA-H2A inh: 0.1; cardiac RTF act: -3.9; C-LANA FP: -1.3; Keap1 Nrf2 FP: 0.2

Results for Cc1ccc2nc(/C(C#N)=C\c3ccc(N4CCOCC4)o3)[nH]c2c1 ?
Cardiac RTF inh: -132.7; LANA-H2A inh: -30.1; cardiac RTF act: 151.9*; C-LANA FP: -33.6; Keap1 Nrf2 FP: -145.8

Results for N#Cc1c(SCC(=O)Nc2ccc(C(F)(F)F)cc2)sc2c(O)cc(=O)[nH]c12 ?
Cardiac RTF inh: -4.3; LANA-H2A inh: 2.8; cardiac RTF act: 0.9; C-LANA FP: 0.9; Keap1 Nrf2 FP: -3.6

What do the screens show for `COC(=O)c1cc(O)c(O)c(O)c1`?
Cardiac RTF inh: -2.2; LANA-H2A inh: 8.1; cardiac RTF act: -3.1; C-LANA FP: 3.5; Keap1 Nrf2 FP: -2.5

Results for CNC(=O)c1c(NC(=O)CCS(=O)(=O)c2ccc(C)cc2)sc2c1CCN(C(=O)OC)C2 ?
Cardiac RTF inh: -1.5; LANA-H2A inh: 3.8; cardiac RTF act: -2.6; C-LANA FP: -1.0; Keap1 Nrf2 FP: -3.0

Results for O=C(C[C@H]1C/C=C\CC[C@H](Cc2ccc(F)cc2)C(=O)O[C@@H](c2ccccc2)CNC1=O)N[C@@H](CO)Cc1ccccc1 ?
Cardiac RTF inh: -5.0; LANA-H2A inh: -7.2; cardiac RTF act: 0.8; C-LANA FP: 1.8; Keap1 Nrf2 FP: 5.6

What do the screens show for `CCCNc1c(NS(=O)(=O)c2cccs2)c(=O)oc2ccccc12`?
Cardiac RTF inh: -2.0; LANA-H2A inh: 0.1; cardiac RTF act: -1.6; C-LANA FP: -0.4; Keap1 Nrf2 FP: 1.0

How did CC1(C)CC(=O)C2=C(C1)Nc1ccccc1NC2c1ccc([N+](=O)[O-])cc1 (configuration not stated) do in these assays?
Cardiac RTF inh: 2.8; LANA-H2A inh: 0.6; cardiac RTF act: -0.8; C-LANA FP: 1.6; Keap1 Nrf2 FP: -0.3

Results for O=C(Cc1ccc(S(=O)(=O)N2CCOCC2)s1)Nc1cc(Cl)ccc1Cl ?
Cardiac RTF inh: -7.5; LANA-H2A inh: active; cardiac RTF act: 0.6; C-LANA FP: -2.3; Keap1 Nrf2 FP: -3.6

Results for CC(CN1CCOCC1)OC(=O)COc1ccc(F)cc1 (configuration not stated) ?
Cardiac RTF inh: -13.6; LANA-H2A inh: 2.4; cardiac RTF act: -5.9; C-LANA FP: -1.6; Keap1 Nrf2 FP: -2.0

Results for Cn1ncc(Cl)c1C(=O)NCC1CCCO1 (configuration not stated) ?
Cardiac RTF inh: -0.5; LANA-H2A inh: 13.6*; cardiac RTF act: -1.8; C-LANA FP: -0.9; Keap1 Nrf2 FP: 2.0

How did CCn1c2ccccc2c2cc(NC(=O)c3cccc([N+](=O)[O-])c3)ccc21 do in these assays?
Cardiac RTF inh: 0.9; LANA-H2A inh: 79.2*; cardiac RTF act: 2.8; C-LANA FP: -1.2; Keap1 Nrf2 FP: -3.6

What do the screens show for `O=C1CCc2cc(OCCCCc3nnnn3C3CCCCC3)ccc2N1`?
Cardiac RTF inh: -1.9; LANA-H2A inh: 32.9*; cardiac RTF act: 2.2; C-LANA FP: 1.6; Keap1 Nrf2 FP: -0.2

Results for CC(=O)c1c(C)[nH]c(C(=O)Nc2cccc3ccccc23)c1C ?
Cardiac RTF inh: 1.6; LANA-H2A inh: 3.4; cardiac RTF act: 2.9; C-LANA FP: -1.0; Keap1 Nrf2 FP: 6.1

How did COC(=O)c1cc(OC)nc(OC)c1 do in these assays?
Cardiac RTF inh: -2.9; LANA-H2A inh: 25.0*; cardiac RTF act: -2.6; C-LANA FP: 0.8; Keap1 Nrf2 FP: -0.8

How did S=C(NCc1ccccc1)N/N=C/c1cccs1 do in these assays?
Cardiac RTF inh: 3.5; LANA-H2A inh: 12.6*; cardiac RTF act: -7.2; C-LANA FP: -1.2; Keap1 Nrf2 FP: 1.5

Results for COc1ccc(C(=O)N/C(=C\c2ccc3c(c2)OCO3)C(=O)Nc2cccc(C(=O)O)c2)cc1 ?
Cardiac RTF inh: -2.6; LANA-H2A inh: -1.2; cardiac RTF act: -4.8; C-LANA FP: 0.6; Keap1 Nrf2 FP: 0.0

How did O=C(Cn1cnc2c(NCc3ccccc3)ncnc21)NCCCN1CCCC1=O do in these assays?
Cardiac RTF inh: -4.2; cardiac RTF act: -1.2; C-LANA FP: -1.3; Keap1 Nrf2 FP: -5.8

Results for CC(=O)O[C@]1(C(C)=O)CC[C@H]2[C@@H]3C=C(Cl)C4=CC(=O)[C@@H]5C[C@@H]5[C@]4(C)[C@H]3CC[C@@]21C ?
Cardiac RTF inh: -0.1; LANA-H2A inh: 15.1*!; cardiac RTF act: 11.7; C-LANA FP: 1.8; Keap1 Nrf2 FP: -5.4

What do the screens show for `CC(CC(=O)N1CCN(C(=O)c2ccccc2)CC1)c1ccccc1` (configuration not stated)?
Cardiac RTF inh: -1.5; LANA-H2A inh: -1.5; cardiac RTF act: -5.7; C-LANA FP: 0.4; Keap1 Nrf2 FP: -6.4

Results for CCOc1ccc(C(=O)n2cnnc2N)cc1 ?
Cardiac RTF inh: -1.0; LANA-H2A inh: -8.1; cardiac RTF act: 1.3; C-LANA FP: 1.2; Keap1 Nrf2 FP: 2.3

Results for O=C(c1cccn2c(=O)c3cc4ccccc4cc3nc12)N1CCN(c2ccccc2)CC1 ?
LANA-H2A inh: 13.4*

How did c1ccc(Cn2c[n+](Cc3ccccc3)cn2)cc1 do in these assays?
Cardiac RTF inh: -8.0; LANA-H2A inh: -4.5; cardiac RTF act: 7.1; C-LANA FP: -0.2; Keap1 Nrf2 FP: -7.7

Results for CCOC(=O)/C(C#N)=C(C)/C=C1\Sc2ccccc2N1CC ?
Cardiac RTF inh: -1.7; LANA-H2A inh: 6.9; cardiac RTF act: 168.6*; C-LANA FP: 10.3; Keap1 Nrf2 FP: 8.7

Results for Cc1ccc(S(=O)(=O)N2CCN(C(=O)C3CC3C)CC2)c(C)c1 (configuration not stated) ?
Cardiac RTF inh: -10.8; LANA-H2A inh: 0.0; cardiac RTF act: -4.0; C-LANA FP: -1.2; Keap1 Nrf2 FP: 2.7

Results for COc1ccc(CNC(=O)CN(c2ccc(C(C)C)cc2)S(=O)(=O)c2c(C)noc2C)cc1 ?
Cardiac RTF inh: -8.8; LANA-H2A inh: 14.2*; cardiac RTF act: 0.7; C-LANA FP: -0.9; Keap1 Nrf2 FP: 1.6

Results for Cc1ccccc1C1CC(c2ccc(Br)cc2)Nc2nc(N)nn21 (configuration not stated) ?
Cardiac RTF inh: 0.3; LANA-H2A inh: 17.4*; cardiac RTF act: 12.2; C-LANA FP: -0.2; Keap1 Nrf2 FP: -3.6

Results for CCOc1cc(/C=C2\CCCc3c2nc2ccccc2c3C(=O)O)ccc1OC ?
Cardiac RTF inh: -25.3; LANA-H2A inh: 85.3*; cardiac RTF act: 9.3; C-LANA FP: 3.4; Keap1 Nrf2 FP: 1.5
